Structures can show the parent of a compound that is named as a salt.

For the test, the system named is Saccharomyces cerevisiae BY4741 SeMeCo community. The test is described as follows: z-score of subpopulation abundance vs DMSO median, subpopulation auxotrophic for M; higher = larger share of this subpopulation than in DMSO controls. To be noted: 10 µM; 24 h; SM minimal medium; subpopulation (auxotrophy): M. On the procedure:
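Fluorescent four-plasmid SeMeCo (self-establishing metabolically cooperating S. cerevisiae BY4741 community; plasmids pH-mRuby2, pL-mWasabi, pU-eCFP, pM-TagRFP657) was grown 24 h in minimal SM medium with each Selleck FDA-approved drug at 10 µM in 384-well plates. Cells were fixed and imaged by high-content confocal microscopy. For each auxotrophic subpopulation (and the prototroph), a z-score gives the deviation from the DMSO vehicle-control population median.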
On to `NC(=O)C(c1ccccc1)(c1ccccc1)[C@@H]1CCN(CCc2ccc3c(c2)CCO3)C1` [Darifenacin HBr], for which the “z-score of subpopulation abundance” value worked out at 0.85.

As to `NNc1nncc2ccccc12` [Hydralazine HCl], the “z-score of subpopulation abundance” value was -0.11.

With `Cc1ccccc1C(OCCN(C)C)c1ccccc1` (stereo not given) [Orphenadrine Citrate], the “z-score of subpopulation abundance” value was -0.02.

For `Cc1c(C)c2c(c(C)c1O)CCC(C)(CCCC(C)CCCC(C)CCCC(C)C)O2` (stereo not given) [Vitamin E], the “z-score of subpopulation abundance” value was -0.6.

As to `CO[C@@]1(NC(=O)CSC[C@@H](N)C(=O)O)C(=O)N2C(C(=O)O)=C(CSc3nnnn3C)CS[C@@H]21` [Cefminox Sodium], the “z-score of subpopulation abundance” value was -0.58.

For `CC(=O)OCC1=C(C(=O)O)N2C(=O)C(NC(=O)CSC(=NC(C)C)NC(C)C)C2SC1` (stereo not given) [Cefathiamidine], the “z-score of subpopulation abundance” value is -0.3.

As to `Cc1ncc([N+](=O)[O-])n1CCO` [Metronidazole], the “z-score of subpopulation abundance” value was 0.32.

`CCCN1CCCC[C@H]1C(=O)Nc1c(C)cccc1C` [Ropivacaine HCl]: the “z-score of subpopulation abundance” value is 0.95.

For the compound `CC(NCCC(c1ccccc1)c1ccccc1)c1ccccc1` (stereo not given) [Fendiline hydrochloride], the “z-score of subpopulation abundance” value is -1.56.

For the compound `N#CC(c1ccc(Cl)cc1)c1c(Cl)cc(-n2ncc(=O)[nH]c2=O)cc1Cl` (stereo not given) [Diclazuril], the “z-score of subpopulation abundance” value worked out at 0.92.

Regarding `CC(=O)[C@H]1CC[C@H]2[C@@H]3CCC4=CC(=O)CC[C@]4(C)[C@H]3CC[C@]12C` [Progesterone], the “z-score of subpopulation abundance” value stood at 0.64.

For the compound `CCN(CC)C(=O)C1(c2ccccc2)CC1CN` (stereo not given) [Milnacipran HCl], the “z-score of subpopulation abundance” value is -0.86.

As for `Cc1ccc(S(=O)(=O)NC(=O)NN2CC3CCCC3C2)cc1` (stereo not given) [Gliclazide], the “z-score of subpopulation abundance” value was 0.04.

On to `CN(C)CCCN1c2ccccc2Sc2ccccc21` [Promazine hydrochloride], for which the “z-score of subpopulation abundance” value is 0.15.

`N#Cc1ccc(Oc2ccc3c(c2)COB3O)cc1` [Crisaborole (AN2728)]: the “z-score of subpopulation abundance” value was -1.21.

As to `Cc1cccc(C)c1NC(=O)C1CCCCN1C` (stereo not given) [Mepivacaine HCl], the “z-score of subpopulation abundance” value is -0.34.

Regarding `Cc1cccc(C)c1NC(=O)C1CCCCN1C` (stereo not given) [Mepivacaine], the “z-score of subpopulation abundance” value was found to be 0.42.

For the compound `Cc1cccc(Nc2ccccc2C(=O)O)c1C` [Mefenamic Acid], the “z-score of subpopulation abundance” value amounted to 0.15.

On to `CN1CCN(c2cc3c(cc2F)c(=O)c(C(=O)O)cn3-c2ccc(F)cc2)CC1` [Difloxacin hydrochloride], for which the “z-score of subpopulation abundance” value is 0.06.

Regarding `CC1(C)S[C@@H]2[C@H](NC(=O)[C@H](N)c3ccc(O)cc3)C(=O)N2[C@H]1C(=O)O` [Amoxicillin trihydrate], the “z-score of subpopulation abundance” value came to 0.05.

As for `Clc1ccc(C(Cn2ccnc2)OCc2csc3c(Cl)cccc23)c(Cl)c1` (stereo not given) [Sertaconazole nitrate], the “z-score of subpopulation abundance” value is -9.36.

Regarding `CC(=O)Oc1ccccc1C(=O)O` [Aspirin], the “z-score of subpopulation abundance” value was determined as 1.14.

For `O=C(O)c1cc(-c2ccc(F)cc2F)ccc1O` [Diflunisal], the “z-score of subpopulation abundance” value is -2.15.

For `COc1ccc(Cl)cc1C(=O)NCCc1ccc(S(=O)(=O)NC(=O)NC2CCCCC2)cc1` [Glyburide (Glibenclamide)], the “z-score of subpopulation abundance” value was -0.21.

For `CC(C(=O)O)c1ccc2c(c1)Cc1cccnc1O2` (stereo not given) [Pranoprofen], the “z-score of subpopulation abundance” value is -0.49.

For the compound `CC(=O)NS(=O)(=O)c1ccc(N)cc1` [Sulfacetamide Sodium], the “z-score of subpopulation abundance” value was determined as 0.42.

As for `C[n+]1ccccc1C=NO` [Pralidoxime Iodide], the “z-score of subpopulation abundance” value was determined as 0.07.

As to `CCN(CC)CCOc1ccc(C(=C(Cl)c2ccccc2)c2ccccc2)cc1` [Clomifene citrate], the “z-score of subpopulation abundance” value turned out to be 0.99.

For `C[C@H]1O[C@@H](O[C@H]2[C@@H](O)C[C@H](O[C@H]3[C@@H](O)C[C@H](O[C@H]4CC[C@@]5(C)[C@H](CC[C@@H]6[C@@H]5C[C@@H](O)[C@]5(C)[C@@H](C7=CC(=O)OC7)CC[C@]65O)C4)O[C@@H]3C)O[C@@H]2C)C[C@H](O)[C@@H]1O` [Digoxin], the “z-score of subpopulation abundance” value is -1.12.

Take `CCN(CC)CCOC(=O)c1ccc(N)cc1` [Procaine HCl]: the “z-score of subpopulation abundance” value was -0.44.

As to `CC1(C)S[C@@H]2[C@H](NC(=O)[C@H](NC(=O)N3CCNC3=O)c3ccccc3)C(=O)N2[C@H]1C(=O)O` [Azlocillin sodium salt], the “z-score of subpopulation abundance” value was -0.54.

As to `O=C(O)CCC(=O)OC[C@@H](NC(=O)C(Cl)Cl)[C@H](O)c1ccc([N+](=O)[O-])cc1` [Chloramphenicol sodium succinate], the “z-score of subpopulation abundance” value was 0.71.

Consider `Cc1cc(-c2ccc(/N=N/c3ccc4c(S(=O)(=O)O)cc(S(=O)(=O)O)c(N)c4c3O)c(C)c2)ccc1/N=N/c1ccc2c(S(=O)(=O)O)cc(S(=O)(=O)O)c(N)c2c1O` [Evans Blue], for which the “z-score of subpopulation abundance” value was -14.3.

For `COc1cc(NS(=O)(=O)c2ccc(N)cc2)nc(OC)n1` [SulfadiMethoxine sodium], the “z-score of subpopulation abundance” value is 0.96.

For the compound `CN1CCc2cc3c(cc2C(=O)Cc2ccc4c(c2C1)OCO4)OCO3` [Protopine], the “z-score of subpopulation abundance” value was -0.25.

On to `COC(=O)C1=C(C)NC(C)=C(C(=O)OC(C)(C)CN(C)CCC(c2ccccc2)c2ccccc2)C1c1cccc([N+](=O)[O-])c1` (stereo not given) [Lercanidipine], for which the “z-score of subpopulation abundance” value worked out at 0.27.

Turning to `C[C@@H](O)[C@H]1C(=O)N2C(C(=O)[O-])=C(SC3Cn4cnc[n+]4C3)[C@H](C)[C@H]12` (stereo not given in full) [Biapenem], the “z-score of subpopulation abundance” value is 1.3.

Take `Cc1nc2n(c(=O)c1CCN1CCC(c3noc4cc(F)ccc34)CC1)CCCC2` [Risperidone]: the “z-score of subpopulation abundance” value is -0.08.

Take `CCOc1ccc2ccccc2c1C(=O)N[C@@H]1C(=O)N2[C@@H]1SC(C)(C)[C@@H]2C(=O)O` [Nafcillin Sodium]: the “z-score of subpopulation abundance” value was -0.26.

Turning to `COC(=O)C1=C(C)NC(C)=C(C(=O)OC(C)(C)CN(C)CCC(c2ccccc2)c2ccccc2)C1c1cccc([N+](=O)[O-])c1` (stereo not given) [Lercanidipine hydrochloride], the “z-score of subpopulation abundance” value came out at 0.32.
